The labels stand for the following.
B1: AUUCGUU (DNA:RNA)
RNA: GGGAGACCGGAAUUCAGAUUGUCCAUUCGUUUUAAAUCCCGUCGUAGCCACCA
DNA 1: CAATCTGAATTCCGGTCTCCC
DNA 2: TGGTGGCTACGACGGGATT
B2: UUAGGAG (DNA:RNA)
RNA: B1 RNA with A25U, U27A, C28G, U30A, U31G
DNA 1: CAATCTGAATTCCGGTCTCCC
DNA 2: TGGTGGCTACGACGGGATT
B3: AGGCUCU (DNA:RNA)
RNA: B1 RNA with U26G, U27G, G29U, U30C
DNA 1: CAATCTGAATTCCGGTCTCCC
DNA 2: TGGTGGCTACGACGGGATT
B4: CGCGGGG (DNA:RNA)
RNA: B1 RNA with A25C, U26G, U27C, C28G, U30G, U31G
DNA 1: CAATCTGAATTCCGGTCTCCC
DNA 2: TGGTGGCTACGACGGGATT
B5: UCCAGCA (DNA:RNA)
RNA: B1 RNA with A25U, U26C, U27C, C28A, U30C, U31A
DNA 1: CAATCTGAATTCCGGTCTCCC
DNA 2: TGGTGGCTACGACGGGATT
B6: GGAUCGG (DNA:RNA)
RNA: GGGAGACCGGAAUUCAGAUUGUCCGGAUCGGUUAAAUCCCGUCGUAGCCACCA
DNA 1: CAATCTGAATTCCGGTCTCCC
DNA 2: TGGTGGCTACGACGGGATT
B7: CACCACG (DNA:RNA)
RNA: B1 RNA with A25C, U26A, U27C, G29A, U30C, U31G
DNA 1: CAATCTGAATTCCGGTCTCCC
DNA 2: TGGTGGCTACGACGGGATT
B8: AGAUCGU (DNA:RNA)
RNA: B6 RNA with G25A, G31U
DNA 1: CAATCTGAATTCCGGTCTCCC
DNA 2: TGGTGGCTACGACGGGATT
B9: GUAUAUG (DNA:RNA)
RNA: B6 RNA with G26U, C29A, G30U
DNA 1: CAATCTGAATTCCGGTCTCCC
DNA 2: TGGTGGCTACGACGGGATT
B10: GGAUAUG (DNA:RNA)
RNA: B6 RNA with C29A, G30U
DNA 1: CAATCTGAATTCCGGTCTCCC
DNA 2: TGGTGGCTACGACGGGATT
B11: CGAUAUG (DNA:RNA)
RNA: B6 RNA with G25C, C29A, G30U
DNA 1: CAATCTGAATTCCGGTCTCCC
DNA 2: TGGTGGCTACGACGGGATT
B12: CGGAUCG (DNA:RNA)
RNA: B6 RNA with G25C, A27G, U28A, C29U, G30C
DNA 1: CAATCTGAATTCCGGTCTCCC
DNA 2: TGGTGGCTACGACGGGATT
B13: GGAUCGU (DNA:RNA)
RNA: B6 RNA with G31U
DNA 1: CAATCTGAATTCCGGTCTCCC
DNA 2: TGGTGGCTACGACGGGATT
B14: GGGAUUG (DNA:RNA)
RNA: B6 RNA with A27G, U28A, C29U, G30U
DNA 1: CAATCTGAATTCCGGTCTCCC
DNA 2: TGGTGGCTACGACGGGATT
B15: GGGAUCG (DNA:RNA)
RNA: B6 RNA with A27G, U28A, C29U, G30C
DNA 1: CAATCTGAATTCCGGTCTCCC
DNA 2: TGGTGGCTACGACGGGATT
B16: CGAUCGU (DNA:RNA)
RNA: B6 RNA with G25C, G31U
DNA 1: CAATCTGAATTCCGGTCTCCC
DNA 2: TGGTGGCTACGACGGGATT
B17: GUGAGUC (DNA:RNA)
RNA: B1 RNA with A25G, U27G, C28A, U31C
DNA 1: CAATCTGAATTCCGGTCTCCC
DNA 2: TGGTGGCTACGACGGGATT
B18: UUCUCUG (DNA:RNA)
RNA: B6 RNA with G25U, G26U, A27C, G30U
DNA 1: CAATCTGAATTCCGGTCTCCC
DNA 2: TGGTGGCTACGACGGGATT
B19: UUAUUAA (DNA:RNA)
RNA: B6 RNA with G25U, G26U, C29U, G30A, G31A
DNA 1: CAATCTGAATTCCGGTCTCCC
DNA 2: TGGTGGCTACGACGGGATT
B20: UCGAGUG (DNA:RNA)
RNA: B1 RNA with A25U, U26C, U27G, C28A, U31G
DNA 1: CAATCTGAATTCCGGTCTCCC
DNA 2: TGGTGGCTACGACGGGATT
B21: CUUGCGU (DNA:RNA)
RNA: B1 RNA with A25C, C28G, G29C, U30G
DNA 1: CAATCTGAATTCCGGTCTCCC
DNA 2: TGGTGGCTACGACGGGATT
B22: AGCACGA (DNA:RNA)
RNA: B6 RNA with G25A, A27C, U28A, G31A
DNA 1: CAATCTGAATTCCGGTCTCCC
DNA 2: TGGTGGCTACGACGGGATT
B23: CUGCUGC (DNA:RNA)
RNA: B1 RNA with A25C, U27G, G29U, U30G, U31C
DNA 1: CAATCTGAATTCCGGTCTCCC
DNA 2: TGGTGGCTACGACGGGATT
B24: CCCCUGC (DNA:RNA)
RNA: B1 RNA with A25C, U26C, U27C, G29U, U30G, U31C
DNA 1: CAATCTGAATTCCGGTCTCCC
DNA 2: TGGTGGCTACGACGGGATT
B25: UGCUGCU (DNA:RNA)
RNA: B1 RNA with A25U, U26G, U27C, C28U, U30C
DNA 1: CAATCTGAATTCCGGTCTCCC
DNA 2: TGGTGGCTACGACGGGATT
B26: UGCUUGC (DNA:RNA)
RNA: B6 RNA with G25U, A27C, C29U, G31C
DNA 1: CAATCTGAATTCCGGTCTCCC
DNA 2: TGGTGGCTACGACGGGATT
B27: CUGCUUG (DNA:RNA)
RNA: B1 RNA with A25C, U27G, G29U, U31G
DNA 1: CAATCTGAATTCCGGTCTCCC
DNA 2: TGGTGGCTACGACGGGATT
B28: UGCUUGU (DNA:RNA)
RNA: B6 RNA with G25U, A27C, C29U, G31U
DNA 1: CAATCTGAATTCCGGTCTCCC
DNA 2: TGGTGGCTACGACGGGATT
B29: UUACGGC (DNA:RNA)
RNA: B1 RNA with A25U, U27A, U30G, U31C
DNA 1: CAATCTGAATTCCGGTCTCCC
DNA 2: TGGTGGCTACGACGGGATT
B30: UUCGUUU (DNA:RNA)
RNA: B1 RNA with A25U, U27C, C28G, G29U
DNA 1: CAATCTGAATTCCGGTCTCCC
DNA 2: TGGTGGCTACGACGGGATT
B31: AAGUGAC (DNA:RNA)
RNA: B1 RNA with U26A, U27G, C28U, U30A, U31C
DNA 1: CAATCTGAATTCCGGTCTCCC
DNA 2: TGGTGGCTACGACGGGATT

Substitutions are numbered along the chain they refer to; changes in the protein carry UniProt numbers. Over roughly 16,000 sequences, “ka relative to ugcaugu” has its median near 0.096; the highest 2% begin near 0.35. The list comes from a sample in which the highest values are over-represented; it also holds similar and randomly drawn sequences.

The assay concerns the target T1, RBFOX1 RRM RbFoxmut (Fox-RRM*) (Homo sapiens, UniProt Q9NWB1 109-208, R118D;E147R;N151S;E152T).
T1 sequence: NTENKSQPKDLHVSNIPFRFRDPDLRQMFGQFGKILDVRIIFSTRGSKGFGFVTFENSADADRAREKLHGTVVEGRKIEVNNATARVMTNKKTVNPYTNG
Nature of the assay: EMSA; HiTS-Eq, 1 nM pool, 10 min; buffer printed only for the single-RNA assays: 10 mM Tris pH 7.5, 150 mM NaCl, 3.4 mM EDTA, 0.001% NP-40, 30 C. The conditions noted are these: tags: His6 N-terminal (pET28a); label: 5' 32P. The gist of the method:
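Purified wild-type or mutant RbFox RRM at increasing concentrations was equilibrated with 1 nM of 5′-radiolabelled RNA carrying 7 randomized nucleotides for 10 min in 50 µL. Unbound RNA was separated by 8% native PAGE and sequenced. Relative association constants came from read-count changes of each RNA species compared with the control reaction, normalised to the cognate motif.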
A general note: A gel shift assay detects complexes by their altered migration in electrophoresis.
For the molecule B1, the binding signal is 0.134 KA relative to UGCAUGU.

Regarding B2, the binding signal was 0.129 KA relative to UGCAUGU.

For the molecule B3, the binding signal was 0.0577 KA relative to UGCAUGU.

For the molecule B4, the binding signal was 0.0735 KA relative to UGCAUGU.

In the case of B5, the binding signal is 0.123 KA relative to UGCAUGU.

As to B6, the binding signal is 0.176 KA relative to UGCAUGU.

B7: the binding signal was 0.125 KA relative to UGCAUGU.

Consider B8, for which the binding signal is 0.105 KA relative to UGCAUGU.

Take B9: the binding signal is 0.199 KA relative to UGCAUGU.

Regarding B10, the binding signal is 0.496 KA relative to UGCAUGU.

With B11, the binding signal is 0.159 KA relative to UGCAUGU.

With B12, the binding signal is 0.331 KA relative to UGCAUGU.

B13: the binding signal was 0.354 KA relative to UGCAUGU.

With B14, the binding signal is 0.282 KA relative to UGCAUGU.

Regarding B15, the binding signal is 0.369 KA relative to UGCAUGU.

Take B16: the binding signal was 0.118 KA relative to UGCAUGU.

B17: the binding signal was 0.138 KA relative to UGCAUGU.

For the molecule B18, the binding signal is 0.0908 KA relative to UGCAUGU.

On to B19, for which the binding signal is 0.0751 KA relative to UGCAUGU.

Take B20: the binding signal is 0.167 KA relative to UGCAUGU.

In the case of B21, the binding signal was 0.154 KA relative to UGCAUGU.

With B22, the binding signal is 0.141 KA relative to UGCAUGU.

For the molecule B23, the binding signal is 0.126 KA relative to UGCAUGU.

With B24, the binding signal is 0.0955 KA relative to UGCAUGU.

In the case of B25, the binding signal was 0.12 KA relative to UGCAUGU.

As for B26, the binding signal is 0.264 KA relative to UGCAUGU.

As for B27, the binding signal was 0.423 KA relative to UGCAUGU.

Turning to B28, the binding signal was 0.428 KA relative to UGCAUGU.

With B29, the binding signal was 0.0823 KA relative to UGCAUGU.

For B30, the binding signal is 0.112 KA relative to UGCAUGU.

In the case of B31, the binding signal is 0.0758 KA relative to UGCAUGU.

Source of the values: PMC9911399, “Two distinct binding modes provide the RNA-binding protein RbFox with extraordinary sequence specificity”.
